Measured values: PubChem BioAssay (Tox21)
Records with an inconclusive call do not appear. Active and inactive are the calls of the source. Calls come from the whole dose curve; as a rule, active = well fitted curve in the direction sought with a large enough effect in the repeat runs; inconclusive = weak or mixed curves; inactive = no such curve, though single readings can be large; an effect the other way counts as inactive or inconclusive.

Experiments:
[1] = Caspase-3/7 induction in CHO-K1 cells by small molecules, qHTS cell viability counter screen (AID 1346979); note: nearly all actives have a fitted effect of over 35% in size; note: potency is the fitted concentration of half-maximal effect
How it was run: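 Seeding: 1,500 CHO-K1 cells/well. Rest: 5hr, 37C. Treatment: compounds in DMSO, 16hr. Read: CellTiter-Fluor, 1hr, fluorescence.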

[2] = Caspase-3/7 induction in CHO-K1 cells by small molecules, qHTS assay (AID 1346980); note: nearly all actives have a fitted effect of over 15% in size
How it was run: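 Wild-type CHO-K1 cells exposed to compounds for 17hr at 37 C, 5% CO2. Caspase-3/7 activity then measured by Caspase-Glo 3/7 luminescence after 30min at room temperature.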

[3] = Caspase-3/7 induction in HepG2 cells by small molecules, qHTS cell viability counter screen (AID 1346981); note: nearly all actives have a fitted effect of over 30% in size; note: potency is the fitted concentration of half-maximal effect
How it was run: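 Wild-type HepG2 cells, 2,000/well, settled 5 hr at 37 C, 5% CO2 before compound addition. Viability read by CellTiter-Fluor fluorescence, reagent added after 16 hr compound exposure, then 1 hr at 37C, in the same wells as the caspase read.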

[4] = target: Nuclear receptor subfamily 1 group I member 2 (Homo sapiens) (UniProt O75469); assay: Human pregnane X receptor (PXR) small molecule agonists, qHTS assay (AID 1346982); note: nearly all actives have a fitted effect of over 35% in size; note: potency is the fitted concentration of half-maximal effect
How it was run: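 PXR-Luc HepG2 reporter cells (CYP3A4-driven luciferase) in 5% charcoal-stripped FBS medium, plated 5 h before compound addition, then treated 24 h at 37C. Luciferase read by ONE-Glo luminescence after 30 min at room temperature.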

[5] = target: Cytochrome P450 2D6 (Homo sapiens) (UniProt P10635); assay: Cytochrome P450 Family 2 Subfamily D Member 6 (CYP2D6) small molecule antagonists: luciferase reporter qHTS assay (AID 1671196); note: nearly all actives have a fitted effect of over 50% in size; note: potency is the fitted concentration of half-maximal effect
How it was run: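 Cell-free P450-Glo system: CYP2D6 with proluciferin substrate was pre-incubated with compound for 10 min, then reacted with NADPH regeneration for 1 h at room temperature. Luciferin product was detected after 20 min, and data were reported as relative luminescence units.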

[6] = Caspase-3/7 induction in HepG2 cells by small molecules, qHTS assay (AID 1346978); note: nearly all actives have a fitted effect of over 15% in size
How it was run: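 Wild-type HepG2 cells, 2,000/well, settled 5 hr at 37 C and 5% CO2, then compound-treated for 17 hr; caspase-3/7 activity read by luminescent Caspase-Glo 3/7 after 30 min at room temperature.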

[7] = target: Cytochrome P450 2C19 (Homo sapiens) (UniProt P33261); assay: Cytochrome P450 Family 2 Subfamily C Member 19 (CYP2C19) small molecule antagonists: luciferase reporter qHTS assay (AID 1671197); note: nearly all actives have a fitted effect of over 65% in size; note: potency is the fitted concentration of half-maximal effect
How it was run: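 Quantitative high-throughput screen of the Tox21 library using CYP2C19 with proluciferin substrate. Reaction: NADPH regeneration, 37C, 1 h, after 10 min compound preincubation at room temperature. Readout: luminescence.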

[8] = target: Nuclear receptor subfamily 1 group I member 2 (Rattus norvegicus) (UniProt Q9R1A7); assay: Rat pregnane X receptor (rPXR) activation by small molecules, qHTS assay (AID 1346983); settings: rPXR luciferase reporter cells, One-Glo luminescence, 24 h; max activation: hits give high values; note: nearly all actives have a fitted effect of over 20% in size
How it was run: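 Cell-based rPXR activation assay: rPXR cells, 2,000 per well, rested 5hr at 37 C, then exposed to compounds in DMSO for 24 hr at 37 C. Luciferase activity read by One-Glo luminescence after 30 min at room temperature.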

[9] = target: Nuclear receptor subfamily 1 group I member 2 (Homo sapiens) (UniProt O75469); assay: CYP3A4 induction through human pregnane X receptor (PXR) by small molecules, qHTS assay (AID 1346984); note: nearly all actives have a fitted effect of over 40% in size
How it was run: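 DPX-2 HepG2 cells carrying a PXR response element and CYP3A4-promoter luciferase construct, treated with compounds 24 hr at 37C. Then P450-Glo CYP3A4 Luciferin-IPA substrate (3uM final) for 3 hr at 37C, One-Glo added, luminescence read.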

[10] = target: Nuclear receptor subfamily 1 group I member 2 (Homo sapiens) (UniProt O75469); assay: Human pregnane X receptor (PXR) activation by small molecules, qHTS assay (AID 1346985); note: nearly all actives have a fitted effect of over 40% in size; note: potency is the fitted concentration of half-maximal effect
How it was run: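 DPX-2 cells (HepG2 co-transfected with a PXR response element and a CYP3A4-promoter luciferase construct) were seeded at 2,000 per well, rested 5 hr at 37C, then exposed to DMSO-dissolved compounds for 24 hr. Activation was read as luciferase luminescence.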
% is set by controls: 0 for no effect and ±100 for the full control effect.

Chain of Nuclear receptor subfamily 1 group I member 2 (Homo sapiens) (O75469 whole entry, looked up): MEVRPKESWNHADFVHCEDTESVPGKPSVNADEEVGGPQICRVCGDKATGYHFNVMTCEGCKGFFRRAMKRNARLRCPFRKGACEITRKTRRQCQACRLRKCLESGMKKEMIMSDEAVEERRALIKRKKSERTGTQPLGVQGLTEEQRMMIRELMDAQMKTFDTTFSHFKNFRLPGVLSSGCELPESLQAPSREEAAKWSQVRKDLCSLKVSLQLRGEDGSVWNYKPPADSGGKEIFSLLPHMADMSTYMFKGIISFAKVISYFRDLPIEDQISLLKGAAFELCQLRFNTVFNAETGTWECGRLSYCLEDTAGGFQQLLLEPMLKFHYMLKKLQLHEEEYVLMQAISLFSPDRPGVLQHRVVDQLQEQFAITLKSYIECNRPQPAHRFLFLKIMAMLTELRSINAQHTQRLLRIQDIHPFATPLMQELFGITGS
Chain of Cytochrome P450 2C19 (Homo sapiens) (P33261 whole entry, looked up): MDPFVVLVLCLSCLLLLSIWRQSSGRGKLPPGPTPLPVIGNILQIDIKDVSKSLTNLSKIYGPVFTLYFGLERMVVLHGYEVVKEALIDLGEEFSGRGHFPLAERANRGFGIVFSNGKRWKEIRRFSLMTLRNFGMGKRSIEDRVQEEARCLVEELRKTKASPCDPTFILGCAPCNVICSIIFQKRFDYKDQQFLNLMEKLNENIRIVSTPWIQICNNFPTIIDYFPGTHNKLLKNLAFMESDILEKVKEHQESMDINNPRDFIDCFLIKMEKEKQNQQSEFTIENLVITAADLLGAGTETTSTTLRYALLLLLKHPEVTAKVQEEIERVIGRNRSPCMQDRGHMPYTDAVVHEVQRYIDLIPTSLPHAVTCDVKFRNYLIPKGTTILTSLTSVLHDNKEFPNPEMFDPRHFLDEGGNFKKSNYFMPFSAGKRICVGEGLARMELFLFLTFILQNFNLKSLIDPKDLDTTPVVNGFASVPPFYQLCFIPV
Chain of Cytochrome P450 2D6 (Homo sapiens) (P10635 whole entry, looked up): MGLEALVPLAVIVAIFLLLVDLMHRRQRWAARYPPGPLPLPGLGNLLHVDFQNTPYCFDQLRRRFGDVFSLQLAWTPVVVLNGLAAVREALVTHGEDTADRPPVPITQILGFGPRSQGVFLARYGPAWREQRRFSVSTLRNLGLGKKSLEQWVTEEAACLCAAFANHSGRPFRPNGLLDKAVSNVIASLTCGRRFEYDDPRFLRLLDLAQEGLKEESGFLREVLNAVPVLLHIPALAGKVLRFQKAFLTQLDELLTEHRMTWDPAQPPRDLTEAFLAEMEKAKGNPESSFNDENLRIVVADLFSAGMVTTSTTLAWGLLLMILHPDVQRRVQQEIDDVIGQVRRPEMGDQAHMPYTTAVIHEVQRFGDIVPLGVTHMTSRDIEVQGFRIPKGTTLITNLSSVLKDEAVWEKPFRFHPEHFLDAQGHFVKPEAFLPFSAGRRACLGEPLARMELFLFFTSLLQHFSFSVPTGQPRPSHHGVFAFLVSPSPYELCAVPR
Chain of Nuclear receptor subfamily 1 group I member 2 (Rattus norvegicus) (Q9R1A7 whole entry, looked up): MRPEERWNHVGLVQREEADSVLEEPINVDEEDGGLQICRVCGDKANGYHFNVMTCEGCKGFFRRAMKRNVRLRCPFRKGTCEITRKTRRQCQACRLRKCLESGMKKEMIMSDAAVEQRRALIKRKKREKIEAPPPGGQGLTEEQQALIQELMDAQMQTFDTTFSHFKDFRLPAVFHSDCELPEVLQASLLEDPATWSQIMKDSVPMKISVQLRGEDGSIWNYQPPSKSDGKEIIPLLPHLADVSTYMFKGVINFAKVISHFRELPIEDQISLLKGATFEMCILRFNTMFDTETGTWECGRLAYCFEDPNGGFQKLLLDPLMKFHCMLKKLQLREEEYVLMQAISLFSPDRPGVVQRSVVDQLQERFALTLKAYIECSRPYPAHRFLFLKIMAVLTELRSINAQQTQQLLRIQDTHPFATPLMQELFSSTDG

Cc1ccc(C(C)OC(=O)C2(C)CCC(C(=O)O)C2(C)C)cc1 (centres undefined)
inactive: Potency [1] | Potency [2] | Potency [3] | Potency [4] | Potency [5]

c1ccc(-c2ccccn2)nc1
inactive: Potency [6] | Potency [3] | Potency [5] | Potency [7]
active: Potency [4] 24.3 µM

O=C1OC(CN2CCOCC2)CN1/N=C/c1ccc([N+](=O)[O-])o1 (centres undefined)
inactive: Potency [6] | Potency [2] | Potency [4] | max activation [8] -7.02% | Potency [9] | Potency [10]
active: Potency [5] 38.9 µM

CCCCCCCCCc1ccc(OCCOCCO)cc1
inactive: Potency [2] | max activation [8] -12.1% | Potency [9] | Potency [10]
active: Potency [1] 18.1 µM | Potency [3] 20.4 µM | Potency [4] 6.44 µM | Potency [5] 23.6 µM | Potency [7] 16.7 µM

C=CCOc1ccccc1OCC(O)CNC(C)C (centres undefined)
inactive: Potency [1] | Potency [2] | Potency [3] | Potency [4] | max activation [8] 5.72% | Potency [9] | Potency [10] | Potency [7]
active: Potency [5] 9.77 µM

Cc1ccccc1S(=O)(=O)O
inactive: Potency [1] | Potency [2] | Potency [3] | Potency [4] | Potency [5] | Potency [7]

O=C(OCCc1ccccc1)c1ccccc1
active: Potency [7] 12.6 µM
inactive: Potency [1] | Potency [2] | Potency [3] | Potency [4]

Cc1nn(C)c(Oc2ccccc2)c1/C=N/OCc1ccc(C(=O)OC(C)(C)C)cc1
inactive: Potency [2] | Potency [5]
active: Potency [4] 38.6 µM | Potency [7] 2 µM

Nc1cccc(S(=O)(=O)c2cccc(N)c2)c1
active: Potency [7] 35.6 µM
inactive: Potency [1] | Potency [2] | Potency [3] | Potency [4] | Potency [5]

O=C(O)CC(=O)C(=O)O
inactive: Potency [1] | Potency [2] | Potency [3] | Potency [5]
active: Potency [4] 48.7 µM | Potency [7] 56.6 µM

COS(=O)(=O)C(F)(F)F
inactive: Potency [1] | Potency [2] | Potency [3] | Potency [4] | Potency [5] | Potency [7]

C=C(C)C(=O)OCC
inactive: Potency [2] | Potency [3] | Potency [4] | Potency [5]

C#C[C@]1(O)CC[C@H]2[C@@H]3CCc4cc(OC5CCCC5)ccc4[C@H]3CC[C@@]21C
inactive: Potency [2] | Potency [3] | max activation [8] -3.04% | Potency [5]
active: Potency [1] 29.8 µM

O=CC1CC=CCC1 (centres undefined)
inactive: Potency [2] | Potency [3] | Potency [4] | Potency [7]
active: Potency [5] 55.9 µM

COC(=O)c1ccc(I)cc1S(=O)(=O)NC(=O)Nc1nc(C)nc(OC)n1
inactive: Potency [1] | Potency [2] | Potency [3] | Potency [4] | Potency [5] | Potency [7]

CCCCCCCC#N
inactive: Potency [1] | Potency [2] | Potency [3] | Potency [5] | Potency [7]

Clc1ccc2c(c1)CCc1cccnc1C2=C1CCNCC1
active: Potency [10] 14.1 µM
inactive: Potency [2] | Potency [4] | max activation [8] -7.49%

CNCCCCOc1ccccc1Cc1ccccc1
inactive: Potency [2] | Potency [3] | Potency [4] | Potency [10]
active: Potency [5] 2.45 µM

CCCCCCCCCCCCN1CCCCCC1=O
inactive: Potency [1] | Potency [2] | Potency [3] | Potency [7]
active: Potency [4] 21.7 µM

CC1=CCCC(C)(C)C12CCC(C)O2 (centres undefined)
active: Potency [4] 54.5 µM
inactive: Potency [1] | Potency [2] | Potency [3] | Potency [7]

CC(C)(COC(=O)c1ccccc1)COC(=O)c1ccccc1
inactive: Potency [2] | Potency [3] | Potency [4] | Potency [5]
active: Potency [7] 20 µM

CCCCCCCCCOS(=O)(=O)O
inactive: Potency [2] | Potency [3] | Potency [4] | Potency [5]
active: Potency [7] 79.6 µM

Brc1c2ccccc2cc2ccccc12
active: Potency [4] 61.8 µM | Potency [7] 35.9 µM
inactive: Potency [1] | Potency [2] | Potency [3] | Potency [5]

CN1CCN(C(c2ccccc2)c2ccccc2)CC1
active: Potency [5] 4.9 µM
inactive: Potency [2] | Potency [3] | Potency [4] | max activation [8] -2.77% | Potency [9] | Potency [10] | Potency [7]

CCO[Si](CCCCl)(OCC)OCC
inactive: Potency [1] | Potency [2] | Potency [3] | Potency [4]
active: Potency [5] 22.3 µM | Potency [7] 31.4 µM

CNCCCN1c2ccccc2CCc2ccccc21
inactive: Potency [2] | Potency [4] | max activation [8] -1.95% | Potency [9] | Potency [10] | Potency [7]

Nc1c(CC(=O)O)cccc1C(=O)c1ccc(Br)cc1
inactive: Potency [2] | Potency [3] | Potency [4] | max activation [8] -2.12% | Potency [9] | Potency [10] | Potency [5]

O=[N+]([O-])c1cccc(S(=O)(=O)O)c1
inactive: Potency [2] | Potency [3]
active: Potency [5] 7.21 µM | Potency [7] 32.2 µM
